Reference: PubChem BioAssay (NCATS)
Results filed as inconclusive are left out. A call without a number means that no potency is given here. Active and inactive are the calls of the source. Calls follow the shape of the dose curve; as a rule, active = well fitted curve in the direction sought with a large enough effect; inconclusive = small, poorly fitted or top-dose-only effect, or another doubt; inactive = no such curve, though single readings can be large; an effect the other way counts as inactive or inconclusive.

Legend:
[1] = molecular target: Aldehyde dehydrogenase, mitochondrial (Homo sapiens) (UniProt P05091); assay: qHTS for Inhibitors of the Aldehyde Dehydrogenase Family (ALDH2) Primary screen (AID 2061308); also: nearly all actives have a fitted effect of over 55% in size
[2] = molecular target: Retinaldehyde dehydrogenase 3 (Homo sapiens) (UniProt P47895); assay: qHTS for Inhibitors of the Aldehyde Dehydrogenase Family (ALDH1A3) Primary screen (AID 2061315)

SMILES	Potency [1]	Potency [2]
O=C(Nc1ncc(Cc2ccc(C(F)(F)F)cc2)s1)c1ccco1	inactive	inactive
COc1ccc(C2Nc3ccccc3C(=O)N2Cc2ccccc2)cc1COc1c(C)cccc1C (stereo not drawn)	inactive	inactive
Cc1ccc(C(=O)[C@H]2CC[C@@H](C(=O)Nc3ccc(S(=O)(=O)Nc4nccs4)cc3)C2)cc1C	inactive	inactive
Cc1ccc(-c2cc(C(=O)Nc3ccc(C(=O)O)cc3)c3ccccc3n2)cc1C	inactive	inactive
Cc1ccc(NS(=O)(=O)c2cc3c(cc2NCCO)NC(=O)CC3)cc1C	inactive	inactive
Cc1c([S+](=O)([O-])N2CCN([S+](=O)([O-])c3c(F)cccc3F)CC2)sc2ccc(Cl)cc12	inactive	inactive
CC(C)c1ccccc1-c1ncc(N)c(NCc2ccc(-c3cccnc3)cc2)n1	inactive	inactive
COc1ccc(C2=Nn3c(nnc3-c3ccccc3Cl)SC2)cc1O[C@H]1CCOC1	inactive	inactive
O=C(Nc1nnc(-c2ccncc2)s1)Nc1cccc2ccccc12	inactive	inactive
Cc1ccc(S(=O)(=O)Nc2cc(C)ccc2C(=O)Nc2nc(-c3ccccc3)cs2)cc1	inactive	inactive
O=C(Nc1ncc(Cc2ccc(C(F)(F)F)cc2)s1)c1cnc(-c2ccccc2)[nH]1	inactive	inactive
CN1C(=O)NC(c2ccccc2Cl)C2=C1CCCC2=O (stereo not drawn)	inactive	inactive
COc1cc(O)c(C(CC(=O)N2CCCCC2)c2ccc3c(c2)OCO3)c(OC)c1 (stereo not drawn)	inactive	inactive
CCN1CCCC1Cn1c(-c2ccccc2)nc2c(NCCOC)nc(C)nc21 (stereo not drawn)	inactive	inactive
